# High-throughput results: PubChem, National Center for Advancing Translational Sciences (NCATS)
# Tau fluor cs – counter-screen for tau fibril formation inhibitors. tau K18 P301L Alexa594 fluorescence, heparin fibrillization. Potency, µM (top dose mostly 57.7 µM), inactives show top-dose activity change, negative = decrease. 0.93% of 280,000 active; note: nearly all actives have a fitted effect of over 55% in size
#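 Human tau K18 P301L (15 uM unlabeled, 0.24 uM Alexa 594-labeled) in 100 mM sodium acetate pH 7 with 20 uM heparin, 6 hr at 37 C. ThT 30 uM added, 1 hr ambient; Alexa 594 FP and total fluorescence read at 555/632 nm.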
# Tau fibril ThT – tau fibrillization inhibition (ThT binding); P10636; recombinant tau K18 P301L (four-repeat tau fragment), heparin-induced fibrillization, ThT fluorescence; Potency, µM (top dose mostly 57.4 µM), for the others: top-dose activity, negative = inhibition, usual class: inhibitors; 2.1% of 270,000 active; note: nearly all actives have a fitted effect of over 55% in size
#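 Heparin-induced fibrillization of the P301L-mutant K18 repeat-domain fragment of human tau was followed by ThT binding in quantitative high-throughput format.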
# TexasRed fluor – Texas Red fluorescence interference in TRb-SRC2 counter-screen; TRb/SRC2 Texas Red total fluorescence interference; Potency, µM (top dose mostly 106 µM), without a hit: top-dose fluorescence change, negative = quenching; 0.29% of 280,000 active; AID 1479; active = well fitted curve in either direction with a large enough effect; inconclusive = small, poorly fitted or top-dose-only effect
#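 Flags fluorescent or light-absorbing compounds by total fluorescence, S + 2P, at 555 nm excitation and 632 nm emission. Mixture: 20 nM Texas Red SRC2 peptide, 0.6 uM human TRb LBD, 1 uM T3, 5% DMSO; compound exposure 5 h at ambient temperature.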
# TRb SRC2 PPI – inhibitors of human thyroid hormone receptor beta-SRC2 interaction; TRbeta-SRC2 peptide binding, fluorescence polarization; receptor liganded with 1 µM T3; Potency, µM (doses to about 106 µM), for inactives: at the top dose activity change, negative = inhibition, most hits filed as inhibitors; 0.065% of 280,000 active; AID 1469;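 note: plate controls were bound peptide for no effect and peptide without receptor for full effect; nearly all actives have a fitted effect of over 50% in size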
# Target sequence (P10828 whole entry, looked up): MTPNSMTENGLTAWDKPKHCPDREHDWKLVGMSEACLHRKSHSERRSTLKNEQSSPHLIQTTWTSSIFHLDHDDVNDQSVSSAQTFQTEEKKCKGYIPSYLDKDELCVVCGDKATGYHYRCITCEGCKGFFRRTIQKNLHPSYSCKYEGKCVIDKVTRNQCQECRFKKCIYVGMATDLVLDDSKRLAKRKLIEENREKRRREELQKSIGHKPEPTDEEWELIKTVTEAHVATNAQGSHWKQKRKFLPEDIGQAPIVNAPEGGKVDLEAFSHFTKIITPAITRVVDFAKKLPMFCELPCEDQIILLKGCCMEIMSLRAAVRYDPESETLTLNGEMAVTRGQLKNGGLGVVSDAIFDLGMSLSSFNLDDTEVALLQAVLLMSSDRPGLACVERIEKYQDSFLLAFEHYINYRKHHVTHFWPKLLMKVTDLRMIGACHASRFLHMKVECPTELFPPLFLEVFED
#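 TRb LBD 0.6 uM + Texas Red SRC2 peptide 20 nM, 1 uM T3, Tris buffer w/ 5% DMSO; compound pinned, 5 h RT; FP read ex 555/em 632; normalized to unbound and bound controls.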
# Tau fibril FP – blocks human tau fibril formation measured by polarization | P10636 | K18 P301L tau heparin fibrillization, Alexa594 FP, 6 h | Potency, µM (highest dose often 57.7 µM), for the others: at the top dose activity, negative = inhibition, actives largely listed as inhibitors | 0.39% of 280,000 active; note: nearly all actives have a fitted effect of over 55% in size
#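 Quantitative HTS format: compounds meet 15 uM recombinant K18 P301L tau and Alexa 594-tau tracer in 100 mM sodium acetate pH 7; 20 uM heparin triggers fibrillization at 37 C over 6 hr; FP gives the signal.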
# Starred values were filed as active, the others as inactive; ? = inconclusive; nt = no result given; [ ] = another dose, or the depositor's remark. A selection: hits, their analogues and other compounds. The true share with any hit is near 3%. Unless noted, calls come from the whole dose curve; as a rule, active = well fitted curve in the direction sought with a large enough effect; inconclusive = small, poorly fitted or top-dose-only effect, or another doubt; inactive = no such curve, though single readings can be large; an effect the other way counts as inactive or inconclusive. Unless noted, % is set by controls: 0 for no effect and ±100 for the full control effect; potency is the fitted concentration of half-maximal effect.
SMILES,Tau fluor cs,Tau fibril ThT,TexasRed fluor,TRb SRC2 PPI,Tau fibril FP
Cc1ccc(NS(=O)(=O)c2cc(NC(=O)c3ccc4c(c3)NC(=O)CS4)ccc2Cl)c(C)c1,?,-13%,-2%,4%,25µM*
COc1ccc(CCN(C(=S)Nc2ccccc2)C2CC(=O)N(c3ccccc3)C2=O)cc1 (configuration not stated),?,4%,-3%,0%,-18%
Cc1cc(C)nc(N/N=C/c2c[nH]c3ccccc23)n1,-15%,?,0%,2%,17%
O=S1(=O)c2cccc3cccc(c23)N1CCCN1CCN(c2ccc(F)cc2)CC1,nt,nt,0%,-2%,nt
Cc1noc(-c2ccccc2OCC(=O)Nc2ccccc2[N+](=O)[O-])n1,-28%,?,-2%,-1%,6%
CCOc1ccccc1C(=O)Nc1ccc2nc3c(c(Nc4ccc(OC)c(OC)c4)c2c1)CCCC3,?,10µM*,-3%,-14%,5%
Cc1ccc(CNC(=O)C2CCCN(c3nn4cc(-c5ccc(C)cc5)nc4s3)C2)cc1 (configuration not stated),-17%,?,2%,-2%,1%
CN(C)c1ccc(/C=N/NC(=O)C(=O)/C=C2\NC3(CCCC3)Cc3ccccc32)cc1,-10%,2.2µM*,-2%,2%,7%
CCN1/C(=C/C=C/c2oc3ccc4ccccc4c3[n+]2CC)Oc2ccc3ccccc3c21,2.8µM*[fluorescent],1.1µM*,50µM*[fluorescent],10µM*,?
N#Cc1nc(-c2cccs2)oc1NCc1ccccc1,?,-17%,-7%,0%,12%
O=C(NCc1cccc(Cl)c1)c1oc(=O)c2ccccc2c1-c1ccccc1,-15%,0%,-4%,4%,-5%
NCCCCCCCCCCC(=O)O,nt,nt,-4%[201 µM],-3%[201 µM],nt
Cc1ccc(NS(=O)(=O)c2ccc3nc(-c4ccccc4)[nH]c3c2)cc1Cl,?,?,-1%,5%,10µM*
CCOC(=O)N1CCN(C(=O)Nc2sc3nc4n(c(=O)c3c2C)CCC(C)CC4)CC1 (configuration not stated),-21%,?,1%,-4%,11%
CC(=O)Nc1ccc2nc3c(=O)n(C)c(=O)n(C)c3nc2c1,-27%,18µM*,-6%,-5%,?
O=C(Nc1ccc(Br)c(C(F)(F)F)c1)c1ccc(C(F)(F)F)cc1,-28%,nt,-1%,-4%,22µM*
Cc1cc(C)c(S(=O)(=O)Nc2cc(SCC(=O)O)c(O)c3ccccc23)cc1C,?,13µM*,-3%,-17%,25µM*
C/C(CCN1CCc2nc(-c3ccccc3)c(-c3ccccc3)cc2C1)=N\OC[C@@H](O)[C@@H]1O[C@@H]2OC(C)(C)O[C@@H]2[C@H]1O,-5%[11.6 µM],?,3%[11.2 µM],-2%[11.2 µM],-1%[11.6 µM]
CC(C)C[C@H](NC(=O)c1[nH]cnc1C(=O)Nc1ccc(CNC(=O)OC(C)(C)C)cc1)C(=O)OCc1ccccc1,?,12%,-1%,5%,10µM*
CN1CCN(C2=C(Cl)C(=O)N(Cc3ccccc3)C2=O)CC1,-1%,?,-3%,-4%,-4%
O=C(CN1c2ccccc2Sc2ccccc21)NNC(=O)Nc1cccc(Cl)c1,8.9µM*[quencher],-4%,2%,3%,?
CCN(CC)CCNC(=O)C(=O)NCC(c1cccnc1)N1CCN(c2ccccc2)CC1 (configuration not stated),3%,1%,89µM*[quencher],-25%,4%
O=C1C(Cl)=C(Nc2ccc(O)cc2)C(=O)c2ccccc21,2µM*[quencher],2µM*,-14%,-4%,3.5µM*
[O]=[Bi][O]C(=O)[O][Bi]=[O],nt,nt,0%,-7%,nt
CCc1ccc(S(=O)(=O)c2cn(C)c3cc(N4CCCCC4C)c(F)cc3c2=O)cc1 (configuration not stated),2%,-3%,112µM*[quencher],-24%,-2%
O=C(Nc1cccc(Cl)c1)c1c(NC(=O)C(F)(F)F)sc2c1CCCC2,?,10µM*,3%,3%,?
